Screens as filed in PubChem.
Shown are actives, neighbours in structure and some others; about 9.2% of the full set was active somewhere.
NPC1 promoter act – qHTS Assay for NPC1 Promoter Activators | Huh7 NPC1 promoter luciferase reporter, 24 h | Potency, µM (titrated, usually from 9.22 µM), for inactives: top-dose activation, actives largely listed as activators | actives 2.4% (n = 320,000) | AID 485313, 2010; further: % of control where 0% means no effect; nearly all actives have a fitted effect of over 60% in size
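Luminescence read-out of NPC1 promoter-driven luciferase in stably transfected Huh7 cells; compounds delivered in DMSO and left 24 h at 37C, 5% CO2, qHTS titration format.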
ELG1 genotox – qHTS screen for small molecules that induce genotoxicity in human embryonic kidney (HEK293T) cells expressing luciferase-tagged ELG1 | AID 504466, 2011 | actives 1.3% (n = 330,000) | HEK293T ELG1-luciferase reporter, luminescence, 16 h | Potency, µM (top dose mostly 46 µM), for the others: at the highest dose activity change, positive = activation, usual class: activators; further: % of control where 0% means no effect; nearly all actives have a fitted effect of over 60% in size
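16 hr compound incubation (37 °C, 5% CO2) of HEK293T cells carrying luciferase-tagged ELG1; luciferase then measured by ONE-Glo luminescence after 30 min at RT.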
SMN2 splice up – qHTS Assay for Enhancers of SMN2 Splice Variant Expression; actives 2.8% (n = 210,000); HEK293 SMN2-luciferase splicing reporter, luminescence, 30-36 h; Potency, µM (series often up to 46.1 µM), without a hit: at the highest dose activity change, positive = activation, hits mostly activators; further: % of control where 0% means no effect; nearly all actives have a fitted effect of over 55% in size
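HEK293 cells carry an SMN2 […]–luciferase reporter in which exon 7 inclusion puts luciferase in frame. Cells were plated 10-12 h before compound addition, then incubated 30-36 h at 37C. ONE-Glo luminescence was read; sodium butyrate at 4.5 mM final served as control.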
Rab9 promoter act – qHTS Assay for Rab9 Promoter Activators. actives 2.8% (n = 320,000). Huh7 Rab9 promoter-luciferase reporter, luminescence, 24 h. Potency, µM (top dose mostly 9.22 µM), without a hit: at the top dose activation, negative = inhibition, most hits filed as activators. AID 485297, 2010; further: % of control where 0% means no effect; nearly all actives have a fitted effect of over 60% in size
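Huh7 cells stably carrying a Rab9 promoter-luciferase reporter, 1500 cells per well in OP-MEM I with 10% FBS, treated with compound 24 hours at 37C. Luciferase activity read by luminescence after 10 minutes with Amplite reagent.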
ELG1 DNA repair – qHTS screen for small molecules that inhibit ELG1-dependent DNA repair in human embryonic kidney (HEK293T) cells expressing luciferase-tagged ELG1 | HEK293T ELG1-luciferase reporter, luminescence, 16 h; DNA damage induced by 5-fluorouridine | Potency, µM (highest dose often 46.1 µM), without a hit: at the top dose activity change, negative = inhibition, usual class: inhibitors | actives 2.3% (n = 330,000); further: on the % scale 0 is the no-effect control and ±100 the full control effect; nearly all actives have a fitted effect of over 55% in size
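5-Fluorouridine DNA damage + compound/DMSO, 2,000 cells/well, 16 h, 37 °C/5% CO2. ONE-Glo, 30 min RT, luminescence. Readout = decrease in reporter signal.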
FLuc modulator – qHTS profiling assay for firefly luciferase inhibitor/activator using purifed enzyme and Km concentrations of substrates (counterscreen for miR-21 project); Luciferin 4-monooxygenase (Photinus pyralis), P08659; purified FLuc, Km substrates, luminescence inhibition; Potency, µM (top dose mostly 57.5 µM), inactives show top-dose activity change, negative = inhibition, hits mostly inhibitors; actives 6.9% (n = 360,000); AID 588342, 2011;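 further: plate controls were vehicle for no effect and reference inhibitor for full effect; nearly all actives have a fitted effect of over 55% in size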
Target sequence (P08659 whole entry, looked up): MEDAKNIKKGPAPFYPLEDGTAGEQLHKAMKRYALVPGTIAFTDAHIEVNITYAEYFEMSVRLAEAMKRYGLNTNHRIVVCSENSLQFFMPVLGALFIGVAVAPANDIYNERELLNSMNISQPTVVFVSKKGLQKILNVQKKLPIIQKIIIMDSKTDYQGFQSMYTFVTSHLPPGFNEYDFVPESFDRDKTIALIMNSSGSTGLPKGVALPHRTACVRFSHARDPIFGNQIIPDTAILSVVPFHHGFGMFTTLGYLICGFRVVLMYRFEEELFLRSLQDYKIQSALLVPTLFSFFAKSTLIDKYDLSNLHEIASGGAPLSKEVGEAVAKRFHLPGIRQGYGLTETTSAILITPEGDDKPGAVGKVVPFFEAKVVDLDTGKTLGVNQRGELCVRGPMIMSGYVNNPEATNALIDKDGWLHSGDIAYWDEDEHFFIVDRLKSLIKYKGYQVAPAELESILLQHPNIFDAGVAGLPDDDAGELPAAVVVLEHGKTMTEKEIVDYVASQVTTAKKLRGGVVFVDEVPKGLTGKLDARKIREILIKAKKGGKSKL
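Biochemical qHTS of compounds, final roughly 60 µM downward over six points, against 10 nM purified firefly luciferase using Km concentrations of substrates (10 uM D-luciferin, 10 uM ATP) in Tris acetate pH 7.5 buffer; luminescence output.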
* hit, by the source's call; u = inconclusive; x = no result shown. The call rests on the fitted dose curve; in most records, active means well fitted curve in the direction sought with a large enough effect; inconclusive means small, poorly fitted or top-dose-only effect, or another doubt; inactive means no such curve, though single readings can be large; an effect the other way counts as inactive or inconclusive. Potency means the concentration at half of the fitted maximal effect.

SMILES	NPC1 promoter act	ELG1 genotox	SMN2 splice up	Rab9 promoter act	ELG1 DNA repair	FLuc modulator
CCn1cnc2cc(NCc3ccccc3Cl)ccc21	u	u	x	u	u	17µM*
Cc1ccc(C(=O)CNc2ccc(C)cc2C)cc1	-2%	3%	x	2%	u	13µM*
Cc1ccc(C)c(N2CCN(C(=O)CCC(=O)Nc3ccc4nc(N5CCCCC5)cc(C)c4c3)CC2)c1	x	x	10%	x	x	u
CN(C)c1nc(-c2ccc([N+](=O)[O-])cc2)cs1	28%	12µM*	-12%	u	u	12µM*
CN(C)/C=C/C(=O)c1ccccc1	0%	0%	x	-2%	18%	-4%
COc1ccccc1C(=O)NC1(C(F)(F)F)C(=O)Nc2c1c(=O)[nH]c(=O)n2-c1ccccc1 (configuration not stated)	x	x	-7%	x	x	-16%
CCCc1ccc(C(=O)NNc2cccc(C)c2)cc1	29%	u	x	20%	u	21µM*
Cn1ncc(Br)c1C(=O)Nc1c(F)c(F)cc(F)c1F	-6%	17%	25µM*	-5%	u	0%
CCOC(=O)CC(NC(=O)c1cccc2c1C(=O)N(Cc1cccnc1)C2)c1ccc(OCC)c(OC)c1 (configuration not stated)	-7%	-1%	x	2%	-20%	-3%
COc1cccc(-c2nn(-c3ccc(C)cc3)cc2C(=O)NCC(c2cccs2)N2CCOCC2)c1 (configuration not stated)	-4%	-35%	x	-1%	u	u
CC1CCCCN1CCNC(=O)CN1C(=O)CSc2ccc(S(=O)(=O)N3CCCCC3)cc21 (configuration not stated)	-1%	1%	x	-1%	1%	1%
Cc1ccc(N2C(=O)c3ccc(N)cc3C2=O)cc1	3.5µM*	3.7µM*	x	4µM*	u	7.6µM*
CC(C)c1ccc(C(=O)NNC(=O)C2CC=CCC2C(=O)O)cc1 (configuration not stated)	23%	11%	u	29%	u	17µM*
COc1ccc(NC(=O)c2cc3cc(OC)ccc3oc2=N)cc1	9%	10%	-22%	-1%	7%	9.5µM*
CCOC1=C/C(=C/c2c(N)n3nc(-c4ccccc4)sc3nc2=O)C=CC1=O	-4%	-1%	0%	-3%	-8%	u
COc1ccc(-c2c(C)nn3c(N4CCCCCC4)cc(C)nc23)cc1OC	-13%	-15%	x	-17%	12µM*	u
CN(C)c1cc[n+](CC(=O)Nc2ccccc2C(F)(F)F)cc1	-1%	-2%	x	-2%	u	-2%
COc1ccc(Cn2c(C3CC3)nc3ccc(NC(=O)c4ccco4)cc3c2=O)cc1	3.2µM*	u	u	21%	u	15µM*
O=C(N/N=C/c1ccccn1)c1ccc(NC(=O)c2ccccc2Cl)cc1	-2%	-8%	x	0%	-13%	u
Cc1nc(-c2ccc3c(c2)OCCO3)cs1	2.8µM*	u	u	3.2µM*	u	21µM*
Cn1cc([C@@H]2C[C@H]3CN(Cc4cccc(Cl)c4)C(=O)[C@]34CCCN24)c2ccccc21	3%	0%	x	-2%	-1%	-8%
NC(=O)C1CCN(S(=O)(=O)c2ccc(N3CCCCS3(=O)=O)cc2)CC1	x	x	x	x	x	0%
COC(=O)c1c(NC(=O)c2nc3ccccc3s2)sc2c1CCN(C(C)=O)C2	-2%	-1%	-7%	18%	u	u
CCOC(=O)N1CCN(C(=O)CCNS(=O)(=O)c2ccc3c(c2)c(=O)n(C)c(=O)n3C)CC1	-14%	10%	-8%	4%	-13%	1%
Cc1ccc(C(=O)Nc2nnc(-c3ccco3)o2)cc1	3.5µM*	u	13µM*	4µM*	u	13µM*
SMILES	NPC1 promoter act	ELG1 genotox	SMN2 splice up	Rab9 promoter act	ELG1 DNA repair	FLuc modulator
O=C(CCCn1c(=O)c2sccc2n(Cc2ccc(F)cc2)c1=O)NCc1ccco1	0%	-11%	-8%	0%	21µM*	6%
CC(=O)Nc1ccc(S(=O)(=O)N/N=C/c2cccnc2)cc1	2%	-2%	x	-2%	0%	3%
COc1ccc(/C=C2/SC(=S)N(CCCC(=O)Nc3ccccc3C(=O)O)C2=O)cc1	-20%	-14%	x	-8%	-2%	27µM*
Cc1nc2c(C(=O)N3CCCCC3)cnn2c(C)c1Cc1ccccc1F	1.6µM*	u	u	1.6µM*	u	u
N/C(=N\OC(=O)c1ccoc1)c1ccc(Br)cc1	2.5µM*	3.7µM*	x	3.2µM*	u	6.7µM*
COc1ccc(-n2ncc(C(=O)NCCc3ccsc3)c2C2CCN(C(=O)OC(C)(C)C)CC2)cc1	x	x	x	x	x	-4%
O=C(/C=C/c1ccc(Cl)cc1)NC(=S)Nc1ccccc1C(=O)O	-3%	0%	x	-1%	-3%	u
COc1ccc(/C(N)=N/OC(=O)Cc2ccc(C)cc2)cc1	14%	16%	12%	24%	u	u
COc1ccc(C2Nc3ccccc3C(=O)N2c2ccccc2)cc1Cn1cc([N+](=O)[O-])cn1 (configuration not stated)	2%	-4%	3%	-4%	u	-3%
Cc1cccc(-c2noc(-c3c(C)noc3C)n2)c1	1.6µM*	4%	x	3.2µM*	u	u
COc1ccc2[nH]c(-c3cccc(F)c3)cc(=O)c2c1	22%	13µM*	11µM*	-6%	u	15µM*
CC1=C(c2ccc(C)c(C)c2)S(=O)(=O)N=C1N1CCC(C(=O)NCCc2ccco2)CC1	x	x	x	x	x	1%
Cc1ccc(-c2nnn(CC(=O)N3CCCCC3)n2)o1	9%	7%	-2%	26%	u	-7%
CC1CC2OC(=O)C3(C)CCCC(C)(C23)C1(O)CCc1ccoc1 (configuration not stated)	0%	-4%	x	-9%	15µM*	1%
CC(=O)c1cccc(NC(=O)CSc2ccc(-c3sc(C)nc3C)nn2)c1	-5%	-29%	x	-3%	23µM*	13µM*
COc1cccc(/C=N/NC(=O)c2ccc3nc[nH]c3c2)c1	4%	1%	x	2%	u	15µM*
Cc1ccc(C(=O)Nc2ccc3c(c2)OCCO3)c(Cl)c1	0.089µM*	u	x	0.089µM*	u	0.43µM*
COc1ccc2c(=O)c(OC)c(-c3ccccc3)oc2c1	x	x	-20%	x	x	x
O=C(NCc1ccccc1)Nc1cccn(Cc2ccccc2Cl)c1=O	-14%	7%	-39%	-18%	u	8.5µM*
Cc1ccc(C(C(=O)NCC2CCCO2)N(Cc2ccccc2)C(=O)c2ccc(-c3ccccc3)[nH]2)o1 (configuration not stated)	-4%	-6%	-8%	5%	16µM*	1%
